In the library only some 1.2% were active in any assay of this set; here they are far more common.
Akt phos inh – HTS Assay for Inhibitors of Akt Phophorylation: Primary Screen. Neuro2A IGF-stimulated pAkt S473 HTRF, 20 min; stronger effect = lower value. activity change, % for hits at 50 µM. 360,000 tested, 0.32% active. AID 651550, 2012; in the data active = activity change below about -80%; inconclusive = mostly about -51% to -80%
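Neuro2A cells (4,500/well, DMEM with 0.5% FBS) were treated with compound at a single 50 µM final concentration, stimulated with 6 nM IGF for 20 min at 37 °C, and lysed. Phospho-Akt Ser473 was read by HTRF as 665/615 ratio ×10^4.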
CCT chaperon mod – High-Throughput Screening for Modulators of Cytosolic Chaperonin Activity; 360,000 tested, 0.3% active; AID 651819, 2012; purified chaperonin ATPase assay, HTRF ADP detection, 30 min; activity change, % (no concentration beside the values), hits read low; in the data active = activity change below about -30%
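ATPase activity: ADP formed was measured by HTRF Transcreener (665/615 nm ratio) after 30 min at 37 deg C with 10 uM ATP. Compounds screened at one 76 uM concentration against 40 or 20 nM TRiC in Tris pH 7.4/KCl/MgCl2/DTT buffer.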
Six1-Eya2 inh – qHTS Assay for Inhibitors of the Six1/Eya2 Interaction. Homeobox protein SIX1 (Homo sapiens) + Protein phosphatase EYA2 (Homo sapiens), …. 360,000 tested, 0.56% active. AlphaScreen GST-Six1/His-Eya2 binding, biochemical; stronger effect = lower value. activity change, % (test concentration not listed). AID 651725, 2012
Target sequence (O00167 whole entry, looked up): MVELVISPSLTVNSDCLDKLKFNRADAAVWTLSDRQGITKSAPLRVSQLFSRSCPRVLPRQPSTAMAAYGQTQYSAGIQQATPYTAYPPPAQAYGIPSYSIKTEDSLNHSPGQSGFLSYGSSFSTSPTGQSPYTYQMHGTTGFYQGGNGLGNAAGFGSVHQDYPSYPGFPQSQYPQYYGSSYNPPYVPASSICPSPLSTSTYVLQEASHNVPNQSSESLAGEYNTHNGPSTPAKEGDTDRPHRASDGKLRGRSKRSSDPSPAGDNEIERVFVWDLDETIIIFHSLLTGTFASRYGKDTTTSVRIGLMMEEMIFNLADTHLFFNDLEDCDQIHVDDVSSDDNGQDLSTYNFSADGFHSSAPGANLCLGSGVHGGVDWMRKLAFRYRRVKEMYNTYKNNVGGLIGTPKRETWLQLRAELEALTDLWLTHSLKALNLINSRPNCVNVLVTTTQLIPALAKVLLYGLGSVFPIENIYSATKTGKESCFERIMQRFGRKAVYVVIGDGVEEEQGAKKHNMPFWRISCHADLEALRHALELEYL
Target sequence (Q15475 whole entry, looked up): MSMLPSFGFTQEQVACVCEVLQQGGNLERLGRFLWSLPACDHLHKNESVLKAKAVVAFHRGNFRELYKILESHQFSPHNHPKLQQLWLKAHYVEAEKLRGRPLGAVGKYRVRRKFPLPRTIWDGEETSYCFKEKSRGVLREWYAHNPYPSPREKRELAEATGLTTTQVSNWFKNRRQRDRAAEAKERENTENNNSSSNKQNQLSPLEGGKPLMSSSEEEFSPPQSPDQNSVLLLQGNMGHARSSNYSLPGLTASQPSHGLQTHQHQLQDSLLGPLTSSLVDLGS
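Homogeneous AlphaScreen proximity assay pairing GST-Six1 with His-tagged Eya2 (added as 5X mix: 250 nM and 500 nM) in 50 mM Tris pH 8.0, 300 mM NaCl, 1 mM TCEP. Glutathione donor and nickel acceptor beads; 1 h, 37 °C, dark.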
CtBP-E1A blk – qHTS Assay for Inhibitors of the CtBP/E1A Interaction | 340,000 tested, 0.49% active | activity change, % (test concentration not listed) | CtBP / adenovirus E1A interaction (AlphaScreen) | AlphaScreen GST-E1A/His-CtBP binding, 1536-well; stronger effect = lower value
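Homogeneous bead-based format: GST-tagged E1A captured on glutathione donor beads, His-tagged CtBP on nickel acceptor beads; compounds precede bead addition by 2 h at 37 °C.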
An asterisk follows results filed as active. Cut-off read from the data, not from the text of the source, unless noted: active = activity change below about -65%; inconclusive = mostly about -30% to -63%; inactive = weaker than that. % is set by controls: 0 for no effect and ±100 for the full control effect.

What do the screens show for `NS(=O)(=O)c1ccc(CCNC(=O)c2cc(-c3ccccn3)nc3ccc(Br)cc23)cc1`?
Akt phos inh: inactive; CCT chaperon mod: -32*; Six1-Eya2 inh: 1; CtBP-E1A blk: -25

How did CCOC(=O)c1c(C)nc2sc3c(=O)n(-c4ccc(OC)cc4)cnc3c2c1-c1ccc(OC)cc1 do in these assays?
Akt phos inh: -111%*; CCT chaperon mod: -1; Six1-Eya2 inh: 13; CtBP-E1A blk: -2

How did COCCn1nnnc1C(c1ccccc1OC)N1CCN(c2ccccc2F)CC1 (stereo not given) do in these assays?
Akt phos inh: inactive; CCT chaperon mod: 1; Six1-Eya2 inh: 10; CtBP-E1A blk: 8

Results for CC(=O)Nc1cc(-c2cccc(C(=O)NCCN(C)C)c2)cn2c(-c3ccccc3)cnc12 ?
CCT chaperon mod: -38*; Six1-Eya2 inh: 4; CtBP-E1A blk: -18

Results for CCC(C)C(=O)Nc1c2c(nc3c1CCC3)CCCC2 (stereo not given) ?
Akt phos inh: -101%*; CCT chaperon mod: -4; Six1-Eya2 inh: 14; CtBP-E1A blk: -3

How did O=C(CSc1nc2ccccc2o1)Nc1ccc(N2CCOCC2)cc1 do in these assays?
Akt phos inh: -94%*; CCT chaperon mod: 0; Six1-Eya2 inh: -7; CtBP-E1A blk: -21

Results for O=C(COC(=O)c1ccccc1Cc1ccccc1)NC1CCS(=O)(=O)C1 (stereo not given) ?
Akt phos inh: inactive; CCT chaperon mod: -4; Six1-Eya2 inh: 16; CtBP-E1A blk: -5

What do the screens show for `CC1CCN(S(=O)(=O)c2ccc([N+](=O)[O-])cc2)CC1`?
Akt phos inh: inactive; CCT chaperon mod: -2; Six1-Eya2 inh: -10; CtBP-E1A blk: -9

What do the screens show for `O=C(NCc1ccccn1)C(=O)N/N=C/c1ccccc1O`?
Akt phos inh: inactive; CCT chaperon mod: -1; Six1-Eya2 inh: -73*; CtBP-E1A blk: inconclusive

Results for CCc1cnc(Nc2nc(C(N)Cc3ccc(F)cc3)cs2)nc1 (stereo not given) ?
Akt phos inh: inactive; CCT chaperon mod: -1; Six1-Eya2 inh: inconclusive; CtBP-E1A blk: -71*

What do the screens show for `Cc1c(NC(=O)c2cc(-c3cccs3)on2)c(=O)n(-c2ccccc2)n1C`?
Akt phos inh: -83%*; CCT chaperon mod: 0; Six1-Eya2 inh: -2; CtBP-E1A blk: -2

Results for N#Cc1nc(COc2ccccc2F)oc1NCCCn1ccnc1 ?
Akt phos inh: inactive; CCT chaperon mod: -2; Six1-Eya2 inh: inconclusive; CtBP-E1A blk: -75*

Results for C[C@@H]1CCCCO[C@@H](CN(C)Cc2ccncc2)[C@@H](C)CN([C@H](C)CO)C(=O)c2cc(NC(=O)c3ccccc3)ccc2O1 ?
Akt phos inh: inactive; CCT chaperon mod: -34*; Six1-Eya2 inh: 4; CtBP-E1A blk: 1

How did O=C(NC(C(=O)N/N=C/c1cc([N+](=O)[O-])ccc1O)c1n[nH]c(=O)c2ccccc12)c1ccccc1 (stereo not given) do in these assays?
Akt phos inh: inactive; CCT chaperon mod: -2; Six1-Eya2 inh: -90*; CtBP-E1A blk: -88*

What do the screens show for `O=C(NC(=S)Nc1ccc2oc(=O)ccc2c1)c1cccc(Cl)c1`?
Akt phos inh: inactive; CCT chaperon mod: -1; Six1-Eya2 inh: -9; CtBP-E1A blk: 0

Results for Cc1ccc(NC(=O)CSc2ccc(-c3ccccn3)nn2)c(C)c1 ?
Akt phos inh: inactive; CCT chaperon mod: 1; Six1-Eya2 inh: -26; CtBP-E1A blk: -25

Results for CCOC(=O)c1nnn(-c2ccccc2)c1C ?
Akt phos inh: inactive; CCT chaperon mod: -2; Six1-Eya2 inh: -9; CtBP-E1A blk: -21

Results for O=S(=O)(c1cccc(NC(=S)Nc2ccc(Br)cc2Cl)c1)N1CCOCC1 ?
Akt phos inh: inactive; CCT chaperon mod: -63*; Six1-Eya2 inh: -1; CtBP-E1A blk: 0

How did COc1cc(NC(=O)c2cccs2)c(OC)cc1NC(=O)CCC(=O)Nc1ccc2ncccc2c1 do in these assays?
Akt phos inh: inactive; CCT chaperon mod: -5; Six1-Eya2 inh: -69*

What do the screens show for `O=C1CN(S(=O)(=O)c2cccc(Br)c2)CCN1`?
Akt phos inh: inactive; CCT chaperon mod: -3; Six1-Eya2 inh: -15; CtBP-E1A blk: 3

What do the screens show for `CC(C)(C)c1nn(-c2ccccc2)c2[nH]c(=O)c(CNc3ccc4c(c3)OCCO4)cc12`?
Akt phos inh: inactive; CCT chaperon mod: -2; Six1-Eya2 inh: inconclusive; CtBP-E1A blk: 3

Results for CC(C)Sc1nc2ccccc2n1CC(=O)O ?
Akt phos inh: inactive; CCT chaperon mod: 0; Six1-Eya2 inh: 5; CtBP-E1A blk: 7

What do the screens show for `CSC(=NC#N)N1CCN(c2ccc([N+](=O)[O-])cc2)CC1`?
Akt phos inh: inactive; CCT chaperon mod: -2; Six1-Eya2 inh: 6; CtBP-E1A blk: -16

How did O=C(O)CNC(=O)CC1S/C(=N/N=C/c2ccccc2O)NC1=O (stereo not given) do in these assays?
Akt phos inh: inactive; CCT chaperon mod: 0; Six1-Eya2 inh: -16

What do the screens show for `Cc1cc(C)n(C(=O)CNc2ccccc2Cl)n1`?
Akt phos inh: -127%*; CCT chaperon mod: -2; Six1-Eya2 inh: 13; CtBP-E1A blk: 26

Results for CC(C)c1nc2sc3c(SCC(=O)NCc4ccco4)ncnc3c2c2c1CCC2 ?
Akt phos inh: -95%*; CCT chaperon mod: -4; Six1-Eya2 inh: -26; CtBP-E1A blk: -25

Results for CCOc1ccccc1N1CC(C(=O)N(Cc2nnc(-c3ccccc3Cl)o2)C2CC2)CC1=O (stereo not given) ?
Akt phos inh: inactive; CCT chaperon mod: -36*; Six1-Eya2 inh: -5; CtBP-E1A blk: 4

How did O=C(N/N=C/c1cc([N+](=O)[O-])ccc1O)c1cc(-c2ccccc2)nc2ccccc12 do in these assays?
Akt phos inh: inactive; CCT chaperon mod: 1; Six1-Eya2 inh: inconclusive; CtBP-E1A blk: -27

Results for C/C(=N/Nc1cc(-c2ccccc2)nc(-c2ccccc2)n1)c1ccc(O)cc1 ?
Akt phos inh: inactive; CCT chaperon mod: -2; Six1-Eya2 inh: -8; CtBP-E1A blk: 0

Results for CCn1ncc(Br)c1C(=O)Nc1ccccc1OC ?
Akt phos inh: inactive; CCT chaperon mod: -35*; Six1-Eya2 inh: 19; CtBP-E1A blk: 15

Results for O=c1[nH][nH]c2c(N=Cc3ccccc3O)ccc(F)c12 ?
Akt phos inh: inactive; CCT chaperon mod: 0; Six1-Eya2 inh: inconclusive; CtBP-E1A blk: -91*

Results for CN(C)c1ccc(N=Nc2cccc3ccoc23)cc1 ?
Akt phos inh: inactive; CCT chaperon mod: -1; Six1-Eya2 inh: -65*

What do the screens show for `Cc1c(CCC(=O)N[C@@H](C)C(=O)O)c(=O)oc2cc3occ(-c4ccccc4)c3cc12`?
Akt phos inh: inactive; CCT chaperon mod: -4; Six1-Eya2 inh: inconclusive; CtBP-E1A blk: -77*

What do the screens show for `Cc1ccc(N2C(=O)CC(Sc3nccc(C)n3)C2=O)cc1` (stereo not given)?
Akt phos inh: inactive; CCT chaperon mod: -53*; Six1-Eya2 inh: 2; CtBP-E1A blk: 10

Results for CCCNC(=O)CN1C(=O)COc2ccc(S(=O)(=O)N3CC(C)CC(C)C3)cc21 (stereo not given) ?
Akt phos inh: inactive; CCT chaperon mod: -46*; Six1-Eya2 inh: 0; CtBP-E1A blk: 8

Assay outcomes from PubChem.
